# Assay results published in the supplement of paper PMC3334620.
# In all, about 33,000 sequences were measured (“E-score (-0.5 to 0.5)”: median about -0.036, highest 2% from about 0.37 on). This excerpt belongs to a sample that is enriched for the highest values.
# Target: T1, Yer064c (UniProt P40041)
# T1 sequence: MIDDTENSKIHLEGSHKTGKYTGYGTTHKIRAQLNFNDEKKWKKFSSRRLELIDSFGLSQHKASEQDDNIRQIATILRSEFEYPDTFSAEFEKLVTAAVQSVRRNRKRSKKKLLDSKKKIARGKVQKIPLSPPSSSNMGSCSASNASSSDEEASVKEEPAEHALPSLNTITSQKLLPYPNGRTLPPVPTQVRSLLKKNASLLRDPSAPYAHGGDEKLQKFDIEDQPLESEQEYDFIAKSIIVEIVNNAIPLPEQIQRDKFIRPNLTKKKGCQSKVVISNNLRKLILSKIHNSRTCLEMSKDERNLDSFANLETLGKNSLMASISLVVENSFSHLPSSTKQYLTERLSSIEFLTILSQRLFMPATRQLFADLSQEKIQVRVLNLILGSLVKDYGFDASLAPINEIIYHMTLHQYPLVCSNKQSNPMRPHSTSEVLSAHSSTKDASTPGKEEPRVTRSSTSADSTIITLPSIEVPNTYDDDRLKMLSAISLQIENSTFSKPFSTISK
# Assay: PBM E-score (8-mer binding enrichment) (E-score (-0.5 to 0.5)); higher = stronger / more preferred TF binding
# Conditions: protein concentration: 200 nM; construct: GST-full length
# How it was run: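 For each ungapped eight-base word taken together with its reverse complement, the Universal PBM Analysis Suite assigned an E-score. Binding data came from GST-tagged yeast transcription factors, applied at about 100-200 nM, on universal all-10-mer Agilent arrays made double-stranded by primer extension. Fluorescent anti-GST marked bound protein, and scans were normalised with masliner.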
row,Sequence,PBM E-score
1,GACTCGCA,0.414
2,ACCTTGGA,-0.0702
3,CCTAAAGA,0.0245
4,CTAATCGC,0.128
5,AGTGACGA,0.218
6,ATTAGTTA,0.153
7,ATGATTAC,0.472
8,CTGCTAGA,0.00564
9,GGGTAAAC,0.0204
10,CGTTTCGC,-0.125
11,CCATTACG,-0.038
12,TTGTCAAA,0.0143
13,GGGCGGCA,-0.406
14,GATTATGA,0.38
15,AGACGACC,-0.0204
16,CTTAGTCC,0.37
17,ATCATGAT,0.378
18,CGGACTTA,0.203
19,CATGATTC,0.457
20,AATGATTG,0.358
21,CGGAATTA,-0.0336
22,ACTCAGAT,0.339
23,GGAGTCGA,0.212
24,AGTCAGCC,0.458
25,GCCCTAGA,-0.316
26,GGTTGGGA,0.00893

row,Sequence,PBM E-score
1,GCACTCAC,0.0283
2,CCCGCATA,-0.019
3,ACATTCTA,0.0824
4,AAACACAC,0.0803
5,GCGTGAAA,-0.106
6,GGTAATCA,0.433
7,GATTAATA,0.325
8,ACGAGTCC,0.289
9,CAGACTCC,0.187
10,CAATCATC,0.422
11,ATAGTTGC,0.0257
12,TAATAGCA,-0.09
13,CTCCTCGA,0.0215
14,ATAATCAC,0.385
15,GAGAGGGC,-0.203
16,CGCGACTA,0.397
17,AATTACCT,0.0151
18,CAGGTTGA,0.0225
19,ATGATACA,0.246
20,ATGCGGCG,-0.174
21,ACGTCCGG,-0.217
22,GGAGATCC,-0.237
23,ATGAGTAA,0.386
24,CTGCGGTC,-0.245
25,CCGAGTCG,0.261
26,AGGCGACT,0.387

row,Sequence,PBM E-score
1,GATCACAC,0.178
2,AACTACGC,0.0819
3,TATGAATA,0.0885
4,GGCGGCCC,-0.0657
5,CATCATTA,0.161
6,ACTAGTCA,0.456
7,ACTATTCA,0.106
8,CACTACGC,-0.197
9,TAGTCAGA,0.457
10,ACAGGGCA,-0.128
11,GACGTCGA,-0.14
12,CAGTCATA,0.448
13,CAGGGGGC,-0.337
14,CGTATCGA,-0.111
15,CATAGGGG,-0.149
16,AACTCATT,0.2
17,AACTGGCT,-0.28
18,GGCTATCA,-0.11
19,CAGTCGGA,0.118
20,CACTAAGC,0.1
21,ATGAGTTG,0.194
22,AGAAGTCC,-0.056
23,CGATTACA,0.101
24,CTTGAGGC,-0.146
25,GGTCGTAC,-0.205
26,AAGACTTC,0.241

row,Sequence,PBM E-score
1,ACGGACCA,-0.125
2,GGGACGCA,-0.165
3,GTAAGTCA,0.448
4,AGTGGGCC,-0.307
5,GGGAAACC,-0.0566
6,AACTCTCA,0.0457
7,CGTCACCC,-0.258
8,TCGAATCA,0.369
9,AACTACAC,0.0443
10,AATTCCCC,-0.128
11,GTTTTGGA,0.197
12,AGATGACC,0.136
13,ATGGAGTG,-0.143
14,AGTCAGTA,0.42
15,TACTACGA,0.181
16,AGAACGTG,-0.217
17,GCGAACGC,-0.058
18,TATTCCCA,0.00714
19,AGACTCAG,0.434
20,ACCGATCT,-0.255
21,CTCACAAA,0.232
22,ACCGGAGA,-0.00273
23,CACGACTA,0.403
24,AGCCCGGG,-0.144
25,CTTAGTTA,0.221
26,AGCCATTG,0.247

row,Sequence,PBM E-score
1,AGTTGCCA,-0.223
2,CGACTAAA,0.41
3,CGTCTTCA,-0.115
4,ACCTGCGG,-0.208
5,CATTCAAA,-0.0755
6,CGGCAAAA,-0.235
7,CCTGACAC,0.023
8,CATGACTA,0.491
9,ACAGTCAT,0.453
10,GTTATCAA,0.041
11,ATAGGTCC,-0.0251
12,GTAGTAAA,0.107
13,CCGGGCCC,-0.315
14,ACGGCCAG,-0.206
15,CCCTTTTA,-0.0873
16,CGTCACGC,-0.184
17,ATGAGTAG,0.308
18,CCTAATCA,0.376
19,AAGAGAGG,-0.104
20,AAATCCCA,-0.203
21,AGCGACCC,-0.196
22,TCCACAAA,0.0257
23,CCTTCCCA,-0.0175
24,TACGACAA,0.0113
25,CCAATCAG,0.0381
26,AGGAATCC,-0.0672

row,Sequence,PBM E-score
1,CCTTAGCG,0.0566
2,CATCGGCC,-0.0369
3,GAAGAGTA,0.0801
4,AATCTGAC,0.23
5,ACCCTCAC,-0.132
6,GACTCGCC,0.371
7,AGAGTCCT,0.298
8,GAGCGCGC,-0.194
9,GGGTATAA,-0.108
10,TATTCCAA,-0.0766
11,GACGAAGC,-0.0864
12,ATCTCTAA,0.0574
13,CTGGAGAC,-0.0698
14,CCTCATGA,0.16
15,GACTCCAC,0.37
16,GAGAATCC,-0.141
17,CTGAGTTC,0.104
18,CGATGAAA,0.0671
19,CCCAAGCC,-0.171
20,ACCTGAAA,-0.0522
21,GTTCTATA,-0.0345
22,AACCAGTC,0.171
23,CATCAGGA,-0.0161
24,AAAGTCAC,0.411
25,CCGCCAAG,-0.149
26,GTAGTCAA,0.445

row,Sequence,PBM E-score
1,CCCACATA,0.0317
2,CGCACAAG,0.0388
3,ACGAGTCG,0.383
4,ACTCAGGC,0.331
5,AAACGAGA,0.0214
6,CGCAGTCC,0.134
7,CAGTCAAC,0.36
8,ACGACTAT,0.401
9,CTATAGTC,0.37
10,AACGAGAC,0.0315
11,ATTAGTAC,0.205
12,CCAGAGTC,0.38
13,AGTCAGAG,0.428
14,CGGACTAC,0.248
15,GGTCATCA,0.228
16,CCCGCGAA,0.0838
17,CGTCAACG,0.0184
18,AGCGATCC,-0.315
19,AACTCCAT,0.0309
20,GAACTAAC,-0.0243
